Source: PubChem BioAssay (NCI)
About 83,000 compounds went through this panel and 20% of them were active in at least one assay; those are over-represented in the sample as a whole.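 Compound tested at a single concentration for 48 hours in 96-well plates; a percent growth value below 10 was scored as active.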 Activity calls are given as the source filed them.

What was measured:
Assay in all cases: NCI-60 one-dose screen, 48 h (100 = growth as untreated, 0 = no growth, -100 = all killed)
Conditions in all cases: 10 µM unless noted
HCT-15 colon = tested on: HCT-15 colon
HT29 colon = tested on: HT29 colon
SNB-75 CNS = tested on: SNB-75 CNS
SNB-19 CNS = tested on: SNB-19 CNS
U251 CNS = tested on: U251 CNS
PC-3 prostate = tested on: PC-3 prostate
SK-MEL-5 melanoma = tested on: SK-MEL-5 melanoma
UACC-62 melanoma = tested on: UACC-62 melanoma
LOX IMVI melanoma = tested on: LOX IMVI melanoma
SK-MEL-28 melanoma = tested on: SK-MEL-28 melanoma

Measured: growth

Cc1cccc(N=Nc2cccc(C)c2)c1
inactive: HCT-15 colon 96.3% | HT29 colon 102% | SNB-75 CNS 132% | SNB-19 CNS 92.4% | U251 CNS 106% | PC-3 prostate 104% | SK-MEL-5 melanoma 105% | UACC-62 melanoma 92.8% | LOX IMVI melanoma 105% | SK-MEL-28 melanoma 107%

COC1C(O)CC(OC2CC(OC3CC(O[C@@H]4C(=O)c5c(cc6cc(OC7CC(OC8CC(O)C(O)C(C)O8)C(O)C(C)O7)c(C)c(O)c6c5O)CC4[C@H](OC)C(=O)C(C)=O)OC(C)C3O)OC(C)C2O)OC1C (stereo not given in full)
inactive: SNB-19 CNS 11.2%
active: HCT-15 colon -2.22% | HT29 colon -19.8% | SNB-75 CNS -80.9% | U251 CNS 1.19% | PC-3 prostate -1.97% | SK-MEL-5 melanoma -40.4% | UACC-62 melanoma -30.3% | LOX IMVI melanoma -2.05% | SK-MEL-28 melanoma -20.6%

CN1CCN(Cc2ccc(NC(=O)c3cncc(C#Cc4cnc(N)cc4C#N)c3)cc2C(F)(F)F)CC1
inactive: HCT-15 colon 15.4% | SNB-75 CNS 33.2% | SNB-19 CNS 39.1% | U251 CNS 20.1% | PC-3 prostate 11.7%
active: HT29 colon 5.78% | SK-MEL-5 melanoma 9.34% | UACC-62 melanoma -12.9% | LOX IMVI melanoma -84.6% | SK-MEL-28 melanoma 0.973%

CN(C)C1CN(C(=O)c2cc(-c3ccc4ncnc(N5CCc6cc(F)c(Cl)cc65)c4c3)cnc2N)C1
active: HCT-15 colon 7.17% | SNB-75 CNS -27% | PC-3 prostate 7.13% | SK-MEL-5 melanoma -20.8% | UACC-62 melanoma -19.7% | LOX IMVI melanoma 7.5% | SK-MEL-28 melanoma 8.13%
inactive: HT29 colon 14.8% | SNB-19 CNS 23.5% | U251 CNS 25%

OC1CSSC1Cn1cnc2c(Nc3ccc(OCc4cccc(F)c4)c(Cl)c3)ncnc21 (stereo not given)
inactive: SNB-75 CNS 54.1%
active: HCT-15 colon -64% | HT29 colon 3.96% | SNB-19 CNS -49.4% | U251 CNS -26.3% | PC-3 prostate -69.3% | SK-MEL-5 melanoma -55.6% | UACC-62 melanoma -68.9% | LOX IMVI melanoma -82.6% | SK-MEL-28 melanoma -9.14%

CCCCC#Cc1c(I)n(C2OC(CO[Si](C)(C)C(C)(C)C)C3OC(C)(C)OC32)c(=O)n(C(=O)c2ccccc2)c1=O (stereo not given)
active: HCT-15 colon 8.46% | HT29 colon 0.292% | U251 CNS -33.2% | LOX IMVI melanoma -65.2% | SK-MEL-28 melanoma -42.9%
inactive: SNB-75 CNS 93.3% | SNB-19 CNS 72.3% | PC-3 prostate 43% | SK-MEL-5 melanoma 78.7% | UACC-62 melanoma 55.1%

Cc1nc(N/N=C/c2cn(-c3ccccc3)nc2-c2cc3ccccc3oc2=O)sc1N=Nc1ccccc1
inactive: HCT-15 colon 56.1% | HT29 colon 85.2% | SNB-75 CNS 50.4% | SNB-19 CNS 91.9% | U251 CNS 93.1% | PC-3 prostate 85.8% | SK-MEL-5 melanoma 93.3% | UACC-62 melanoma 71% | LOX IMVI melanoma 89.5% | SK-MEL-28 melanoma 87.6%

COc1cc(C=C2C(=O)NC(=S)NC2=O)cc(CN2CCCC2)c1O
inactive: HCT-15 colon 105% | HT29 colon 109% | SNB-75 CNS 95.4% | SNB-19 CNS 105% | U251 CNS 96.2% | PC-3 prostate 102% | SK-MEL-5 melanoma 111% | UACC-62 melanoma 99.7% | LOX IMVI melanoma 97.6% | SK-MEL-28 melanoma 115%

Clc1cccc(C2Cc3cnccc3-c3[nH]c4ccncc4c32)c1 (stereo not given)
active: SK-MEL-5 melanoma -60.2%
inactive: HCT-15 colon 25.2% | HT29 colon 40.9% | SNB-75 CNS 73.6% | SNB-19 CNS 53.9% | U251 CNS 36.9% | PC-3 prostate 21.1% | UACC-62 melanoma 36.5% | LOX IMVI melanoma 39.7% | SK-MEL-28 melanoma 62.7%

Cc1cccc(NC(=O)N/C(N)=N/c2nc3ccccc3s2)c1
active: SNB-75 CNS 4.63%
inactive: HCT-15 colon 23% | HT29 colon 11.3% | SNB-19 CNS 42.3% | U251 CNS 28.9% | PC-3 prostate 34.2% | SK-MEL-5 melanoma 23.7% | UACC-62 melanoma 33.5% | LOX IMVI melanoma 34.4% | SK-MEL-28 melanoma 63%

C/C=C1/CN(CCCCC)CC[C@H]1C(=O)c1cc2ccccc2[nH]1
inactive: HCT-15 colon 87% | HT29 colon 75.7% | SNB-75 CNS 76.4% | SNB-19 CNS 96.7% | U251 CNS 98.1% | PC-3 prostate 85.8% | SK-MEL-5 melanoma 87.9% | UACC-62 melanoma 95% | LOX IMVI melanoma 90.1% | SK-MEL-28 melanoma 111%

O=C(NCCCCO)c1cncnc1Nc1ccc2c(ccn2Cc2cccc(F)c2)c1
inactive: HCT-15 colon 85.1% | HT29 colon 99.9% | SNB-75 CNS 85% | SNB-19 CNS 85.1% | U251 CNS 94.7% | PC-3 prostate 86% | SK-MEL-5 melanoma 95.2% | UACC-62 melanoma 80.4% | LOX IMVI melanoma 93.7% | SK-MEL-28 melanoma 100%

COc1ccccc1/C=C/C(=O)Nc1ccc(F)cc1
inactive: HCT-15 colon 98.4% | HT29 colon 89.1% | SNB-75 CNS 77.9% | SNB-19 CNS 99.8% | U251 CNS 108% | PC-3 prostate 95.7% | SK-MEL-5 melanoma 95.1% | UACC-62 melanoma 89.8% | LOX IMVI melanoma 100% | SK-MEL-28 melanoma 108%

COc1ccc(Oc2ccc(/C=C/C(=O)c3ccc(OC)c(OC)c3)cc2)cc1
inactive: HCT-15 colon 61.5% | HT29 colon 86% | SNB-75 CNS 72.5% | SNB-19 CNS 85.8% | U251 CNS 68.9% | PC-3 prostate 81.6% | SK-MEL-5 melanoma 75.3% | UACC-62 melanoma 67.5% | LOX IMVI melanoma 53.7% | SK-MEL-28 melanoma 93.7%

COc1ccc(-c2nc(SCC(=O)Nc3nc4ccc(C)cc4s3)[nH]c(=O)c2C#N)cc1OC
inactive: HCT-15 colon 104% | HT29 colon 107% | SNB-75 CNS 60.4% | SNB-19 CNS 101% | U251 CNS 104% | PC-3 prostate 93.2% | SK-MEL-5 melanoma 97.7% | UACC-62 melanoma 94.4% | LOX IMVI melanoma 90.4% | SK-MEL-28 melanoma 108%

CN1CC(c2ccc(Br)cc2)C(C(=O)c2ccc(Br)cc2)C12C(=O)Nc1ccccc12 (stereo not given)
inactive: HCT-15 colon 59.5% | HT29 colon 36% | SNB-75 CNS 71.9% | SNB-19 CNS 85.1% | U251 CNS 82.3% | PC-3 prostate 43.5% | SK-MEL-5 melanoma 94.2% | UACC-62 melanoma 63.9% | LOX IMVI melanoma 79.8% | SK-MEL-28 melanoma 95.6%

CCN1C(=O)N(CC)C2C1NN=c1s/c(=C\c3ccc(OC)cc3)c(=O)n12 (stereo not given)
inactive: HCT-15 colon 10.3% | SNB-75 CNS 23% | SNB-19 CNS 26.9% | PC-3 prostate 26.5% | UACC-62 melanoma 23.9% | LOX IMVI melanoma 17.1% | SK-MEL-28 melanoma 56.4%
active: HT29 colon 3.44% | U251 CNS 7.45% | SK-MEL-5 melanoma -10.8%

O=CCCCOCc1ccccc1
inactive: HCT-15 colon 98.5% | HT29 colon 97.2% | SNB-75 CNS 87.8% | SNB-19 CNS 100% | U251 CNS 104% | PC-3 prostate 95.6% | SK-MEL-5 melanoma 100% | UACC-62 melanoma 95.2% | LOX IMVI melanoma 99% | SK-MEL-28 melanoma 112%

Cc1nc2sc(C(=O)Nc3cccc(Cl)c3C)c(N)c2cc1C(=O)/C=C/c1ccccc1
active: HCT-15 colon -66.4% | HT29 colon -58.6% | SNB-19 CNS -41.8% | U251 CNS -73.6% | PC-3 prostate 0.225% | SK-MEL-5 melanoma -10.8% | UACC-62 melanoma 2.03% | LOX IMVI melanoma -75.8%
inactive: SNB-75 CNS 12.6% | SK-MEL-28 melanoma 27.3%

COCCn1cc(-c2nc(-c3cn(CCOC)c4ncccc34)cs2)c2cc(F)ccc21
inactive: HCT-15 colon 17.8% | HT29 colon 57.6% | SNB-75 CNS 77.4% | SNB-19 CNS 90.4% | U251 CNS 69.8% | PC-3 prostate 39.2% | SK-MEL-5 melanoma 14.4% | UACC-62 melanoma 61.8% | LOX IMVI melanoma 64.3% | SK-MEL-28 melanoma 91%

CC(C)(Sc1cc(C(C)(C)C)c(O)c(C(C)(C)C)c1)Sc1cc(C(C)(C)C)c(OC(=O)CCC(=O)O)c(C(C)(C)C)c1
inactive: HCT-15 colon 22% | HT29 colon 24.2% | SNB-75 CNS 94.2% | SNB-19 CNS 47.4% | U251 CNS 34.4% | PC-3 prostate 35.5% | SK-MEL-5 melanoma 50.1% | LOX IMVI melanoma 56.1% | SK-MEL-28 melanoma 54.1%
active: UACC-62 melanoma 6.79%

Fc1cc2[nH]ncc2c2c3c(c(-c4cn[nH]c4C(F)(F)F)nc12)CCCC3
inactive: PC-3 prostate 34.6%
active: HCT-15 colon 4.79% | HT29 colon 6.14% | SNB-75 CNS -26.5% | SNB-19 CNS 8.83% | U251 CNS -0.282% | SK-MEL-5 melanoma -66.3% | UACC-62 melanoma -4.44% | LOX IMVI melanoma -50.6% | SK-MEL-28 melanoma 0.426%

Cc1nc2sc(C(=O)Nc3ccccn3)c(N)c2cc1C(C)O (stereo not given)
inactive: HCT-15 colon 36.4% | HT29 colon 27.4% | SNB-75 CNS 89.3% | SNB-19 CNS 64.7% | U251 CNS 48.8% | PC-3 prostate 72.7% | SK-MEL-5 melanoma 45% | UACC-62 melanoma 42.7% | LOX IMVI melanoma 67.1% | SK-MEL-28 melanoma 67.4%

C#CCOc1cccc(Nc2ncnc3c2ncn3C2CCN(C(=O)CCl)C2)c1 (stereo not given)
active: HCT-15 colon 1.63% | HT29 colon -68.4% | SNB-75 CNS -3.65% | U251 CNS -92% | PC-3 prostate -14.2% | SK-MEL-5 melanoma -85.7% | UACC-62 melanoma -66% | LOX IMVI melanoma -86.5% | SK-MEL-28 melanoma -43.9%
inactive: SNB-19 CNS 13.7%

CC(=O)N1N=C(c2ccc(Nc3nc(Nc4ccc(F)cc4)nc(Nc4ccc(F)cc4)n3)cc2)CC1c1ccc(N(C)C)cc1 (stereo not given)
inactive: HCT-15 colon 46.9% | HT29 colon 50.7% | SNB-75 CNS 62.7% | SNB-19 CNS 66.2% | U251 CNS 49.8% | PC-3 prostate 32.8% | SK-MEL-5 melanoma 29.3% | UACC-62 melanoma 57% | LOX IMVI melanoma 52.5% | SK-MEL-28 melanoma 64.2%
